Test results: the supplement of paper PMC10849652
The full data set covers some 7,900 targets. This sample favours those with a hit. About 0.6% of all pairs of compound and target were hits. Values without a mark were called inactive.

How the values were obtained:
Assay in all cases: log2 fold change, soluble protein after heating vs DMSO (PISA); higher = thermal stabilisation; K562 cells, 10 uM, 30 min; active = over 0.2 and 3.5 SD of the protein, either way, in both replicates (recomputed)
erlotinib = compound: C#Cc1cccc(Nc2ncnc3cc(OCCOC)c(OCCOC)cc23)c1 [erlotinib]
Outline: (§1)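 K562 cells (2×10^6 cells/mL) were treated with 10 μM compound for 30 min, and aliquots were heated for 3 min over 48°C-58°C. Pooled aliquots were extracted in PBS with 0.5% NP-40 at 4°C, and the supernatant after 21,000xg for 90 min was measured by TMTpro 16plex LC-MS/MS with channel sums equalised. Reported thermal stability, relative to control samples and from duplicates, is a log2 fold change.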

[1] = compound: C/C(=N\NC(=O)C1=CC(=CC=C1)S(=O)(=O)N2CCOCC2)/C3=C(C=CC(=C3)Cl)O
Outline: as §1

[2] = compound: C1=CC(=C(C=C1Cl)C2=NC3=NC=CN=C3C(=N2)NC4=CC=NC=C4)F
Outline: as §1

[3] = compound: C1=CC(=CC=C1C2=NC3=C(N2)C=C(C=C3)C(=O)N)OC4=CC=C(C=C4)Cl
Outline: as §1

[4] = compound: C1=CC2=C(C=CC(=C2)/C=C\3/C(=O)NC(=NCC4=CC=CS4)S3)N=C1
Outline: as §1

[5] = compound: C1=CC2=NC=CN=C2C=C1/C=C/3\C(=O)NC(=O)S3
Outline: as §1

[6] = compound: C1=CC=C(C=C1)C2=NC(=C(N2)C3=CC=NC=C3)C4=CC(=C(C=C4)Cl)O
Outline: as §1

[7] = compound: C1=CC=C2C(=C1)C3=NNC4=CC=CC(=C43)C2=O
Outline: as §1

ibrutinib = compound: C=CC(=O)N1CCC[C@@H](n2nc(-c3ccc(Oc4ccccc4)cc3)c3c(N)ncnc32)C1 [ibrutinib]
Outline: as §1

[8] = compound: CC(=O)c1cnc2ccc(-c3cc(Cl)c(O)c(Cl)c3)nc2c1N[C@H]1CC[C@H](CN(C)C)CC1
Outline: as §1

ralimetinib = compound: CC(C)(C)Cn1c(N)nc2ccc(-c3[nH]c(C(C)(C)C)nc3-c3ccc(F)cc3)nc21 [ralimetinib]
Outline: as §1

[9] = compound: CC(C)(O)CC(=O)NCCn1ccc2ncnc(Nc3ccc(Oc4cccc(C(F)(F)F)c4)c(Cl)c3)c21
Outline: as §1

[10] = compound: CC(C)C1=C2N=C(C=C(N2N=C1)NCC3=CC=CC=C3)NCCCCCCN
Outline: as §1

[11] = compound: CC(C)C[C@@H](C=O)NC(=O)[C@H](CC(C)C)NC(=O)[C@H](CC(C)C)NC(=O)OCc1ccccc1
Outline: as §1

[12] = compound: CC1=C(C(CC(=O)N1)C2=CC=C(C=C2)C(F)(F)F)C(=O)NC3=C(C=C4C(=C3)C=NN4)F
Outline: as §1

[13] = compound: C1CCN(C1)C(=O)NC2=CC=CC(=C2)NC3=NC=C(C(=N3)NCCC4=CN=CN4)Br
Outline: as §1

[14] = compound: C1CN(CCC1(CC2=CC=C(C=C2)Cl)N)C3=NC=NC4=C3C=CN4
Outline: as §1

IRAK-1-4 Inhibitor I = compound: C1COCCN1CCN2C3=CC=CC=C3N=C2NC(=O)C4=CC(=CC=C4)[N+](=O)[O-] [IRAK-1-4 Inhibitor I]
Outline: as §1

pinometostat = compound: CC(C)N(C[C@H]1O[C@@H](n2cnc3c(N)ncnc32)[C@H](O)[C@@H]1O)[C@H]1C[C@@H](CCc2nc3cc(C(C)(C)C)ccc3[nH]2)C1 [pinometostat]
Outline: as §1

[15] = compound: CC1=C(C2=C(C=C1)C(=O)C3=CC=CC=C3N2CCCN)C
Outline: as §1

Sequence of UniProt Q96G97 (Q96G97 whole entry, looked up): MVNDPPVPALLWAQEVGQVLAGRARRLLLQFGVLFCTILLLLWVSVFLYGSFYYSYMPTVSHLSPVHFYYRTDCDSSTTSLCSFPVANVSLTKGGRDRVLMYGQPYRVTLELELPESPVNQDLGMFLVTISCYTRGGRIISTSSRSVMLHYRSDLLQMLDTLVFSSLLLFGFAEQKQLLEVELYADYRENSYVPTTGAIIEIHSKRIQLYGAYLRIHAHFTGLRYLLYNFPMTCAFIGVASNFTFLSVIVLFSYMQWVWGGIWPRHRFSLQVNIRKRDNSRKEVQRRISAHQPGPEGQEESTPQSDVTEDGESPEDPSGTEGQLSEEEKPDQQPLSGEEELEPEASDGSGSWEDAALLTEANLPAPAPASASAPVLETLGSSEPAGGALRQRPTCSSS
Sequence of UniProt P25440 (P25440 whole entry, looked up): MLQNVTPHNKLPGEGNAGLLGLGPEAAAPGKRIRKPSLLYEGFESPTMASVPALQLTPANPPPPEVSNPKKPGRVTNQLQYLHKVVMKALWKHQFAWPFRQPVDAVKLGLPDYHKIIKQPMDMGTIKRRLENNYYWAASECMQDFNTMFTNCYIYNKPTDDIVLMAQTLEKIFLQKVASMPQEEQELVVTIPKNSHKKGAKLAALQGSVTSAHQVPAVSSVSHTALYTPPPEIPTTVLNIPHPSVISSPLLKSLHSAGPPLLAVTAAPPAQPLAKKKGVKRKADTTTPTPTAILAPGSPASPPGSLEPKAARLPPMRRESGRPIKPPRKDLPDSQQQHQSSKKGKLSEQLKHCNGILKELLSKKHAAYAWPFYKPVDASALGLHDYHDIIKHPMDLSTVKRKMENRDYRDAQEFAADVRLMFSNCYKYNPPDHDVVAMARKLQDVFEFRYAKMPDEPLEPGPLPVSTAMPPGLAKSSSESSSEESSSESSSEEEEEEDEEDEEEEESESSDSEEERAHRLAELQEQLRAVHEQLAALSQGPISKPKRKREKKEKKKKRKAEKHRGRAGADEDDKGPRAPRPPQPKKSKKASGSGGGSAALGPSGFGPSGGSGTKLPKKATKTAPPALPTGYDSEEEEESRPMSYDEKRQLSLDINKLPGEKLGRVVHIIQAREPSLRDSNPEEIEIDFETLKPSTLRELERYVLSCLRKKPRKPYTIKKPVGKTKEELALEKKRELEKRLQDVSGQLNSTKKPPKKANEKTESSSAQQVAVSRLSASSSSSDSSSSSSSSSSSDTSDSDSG
Sequence of UniProt Q01484 (Q01484 whole entry, looked up): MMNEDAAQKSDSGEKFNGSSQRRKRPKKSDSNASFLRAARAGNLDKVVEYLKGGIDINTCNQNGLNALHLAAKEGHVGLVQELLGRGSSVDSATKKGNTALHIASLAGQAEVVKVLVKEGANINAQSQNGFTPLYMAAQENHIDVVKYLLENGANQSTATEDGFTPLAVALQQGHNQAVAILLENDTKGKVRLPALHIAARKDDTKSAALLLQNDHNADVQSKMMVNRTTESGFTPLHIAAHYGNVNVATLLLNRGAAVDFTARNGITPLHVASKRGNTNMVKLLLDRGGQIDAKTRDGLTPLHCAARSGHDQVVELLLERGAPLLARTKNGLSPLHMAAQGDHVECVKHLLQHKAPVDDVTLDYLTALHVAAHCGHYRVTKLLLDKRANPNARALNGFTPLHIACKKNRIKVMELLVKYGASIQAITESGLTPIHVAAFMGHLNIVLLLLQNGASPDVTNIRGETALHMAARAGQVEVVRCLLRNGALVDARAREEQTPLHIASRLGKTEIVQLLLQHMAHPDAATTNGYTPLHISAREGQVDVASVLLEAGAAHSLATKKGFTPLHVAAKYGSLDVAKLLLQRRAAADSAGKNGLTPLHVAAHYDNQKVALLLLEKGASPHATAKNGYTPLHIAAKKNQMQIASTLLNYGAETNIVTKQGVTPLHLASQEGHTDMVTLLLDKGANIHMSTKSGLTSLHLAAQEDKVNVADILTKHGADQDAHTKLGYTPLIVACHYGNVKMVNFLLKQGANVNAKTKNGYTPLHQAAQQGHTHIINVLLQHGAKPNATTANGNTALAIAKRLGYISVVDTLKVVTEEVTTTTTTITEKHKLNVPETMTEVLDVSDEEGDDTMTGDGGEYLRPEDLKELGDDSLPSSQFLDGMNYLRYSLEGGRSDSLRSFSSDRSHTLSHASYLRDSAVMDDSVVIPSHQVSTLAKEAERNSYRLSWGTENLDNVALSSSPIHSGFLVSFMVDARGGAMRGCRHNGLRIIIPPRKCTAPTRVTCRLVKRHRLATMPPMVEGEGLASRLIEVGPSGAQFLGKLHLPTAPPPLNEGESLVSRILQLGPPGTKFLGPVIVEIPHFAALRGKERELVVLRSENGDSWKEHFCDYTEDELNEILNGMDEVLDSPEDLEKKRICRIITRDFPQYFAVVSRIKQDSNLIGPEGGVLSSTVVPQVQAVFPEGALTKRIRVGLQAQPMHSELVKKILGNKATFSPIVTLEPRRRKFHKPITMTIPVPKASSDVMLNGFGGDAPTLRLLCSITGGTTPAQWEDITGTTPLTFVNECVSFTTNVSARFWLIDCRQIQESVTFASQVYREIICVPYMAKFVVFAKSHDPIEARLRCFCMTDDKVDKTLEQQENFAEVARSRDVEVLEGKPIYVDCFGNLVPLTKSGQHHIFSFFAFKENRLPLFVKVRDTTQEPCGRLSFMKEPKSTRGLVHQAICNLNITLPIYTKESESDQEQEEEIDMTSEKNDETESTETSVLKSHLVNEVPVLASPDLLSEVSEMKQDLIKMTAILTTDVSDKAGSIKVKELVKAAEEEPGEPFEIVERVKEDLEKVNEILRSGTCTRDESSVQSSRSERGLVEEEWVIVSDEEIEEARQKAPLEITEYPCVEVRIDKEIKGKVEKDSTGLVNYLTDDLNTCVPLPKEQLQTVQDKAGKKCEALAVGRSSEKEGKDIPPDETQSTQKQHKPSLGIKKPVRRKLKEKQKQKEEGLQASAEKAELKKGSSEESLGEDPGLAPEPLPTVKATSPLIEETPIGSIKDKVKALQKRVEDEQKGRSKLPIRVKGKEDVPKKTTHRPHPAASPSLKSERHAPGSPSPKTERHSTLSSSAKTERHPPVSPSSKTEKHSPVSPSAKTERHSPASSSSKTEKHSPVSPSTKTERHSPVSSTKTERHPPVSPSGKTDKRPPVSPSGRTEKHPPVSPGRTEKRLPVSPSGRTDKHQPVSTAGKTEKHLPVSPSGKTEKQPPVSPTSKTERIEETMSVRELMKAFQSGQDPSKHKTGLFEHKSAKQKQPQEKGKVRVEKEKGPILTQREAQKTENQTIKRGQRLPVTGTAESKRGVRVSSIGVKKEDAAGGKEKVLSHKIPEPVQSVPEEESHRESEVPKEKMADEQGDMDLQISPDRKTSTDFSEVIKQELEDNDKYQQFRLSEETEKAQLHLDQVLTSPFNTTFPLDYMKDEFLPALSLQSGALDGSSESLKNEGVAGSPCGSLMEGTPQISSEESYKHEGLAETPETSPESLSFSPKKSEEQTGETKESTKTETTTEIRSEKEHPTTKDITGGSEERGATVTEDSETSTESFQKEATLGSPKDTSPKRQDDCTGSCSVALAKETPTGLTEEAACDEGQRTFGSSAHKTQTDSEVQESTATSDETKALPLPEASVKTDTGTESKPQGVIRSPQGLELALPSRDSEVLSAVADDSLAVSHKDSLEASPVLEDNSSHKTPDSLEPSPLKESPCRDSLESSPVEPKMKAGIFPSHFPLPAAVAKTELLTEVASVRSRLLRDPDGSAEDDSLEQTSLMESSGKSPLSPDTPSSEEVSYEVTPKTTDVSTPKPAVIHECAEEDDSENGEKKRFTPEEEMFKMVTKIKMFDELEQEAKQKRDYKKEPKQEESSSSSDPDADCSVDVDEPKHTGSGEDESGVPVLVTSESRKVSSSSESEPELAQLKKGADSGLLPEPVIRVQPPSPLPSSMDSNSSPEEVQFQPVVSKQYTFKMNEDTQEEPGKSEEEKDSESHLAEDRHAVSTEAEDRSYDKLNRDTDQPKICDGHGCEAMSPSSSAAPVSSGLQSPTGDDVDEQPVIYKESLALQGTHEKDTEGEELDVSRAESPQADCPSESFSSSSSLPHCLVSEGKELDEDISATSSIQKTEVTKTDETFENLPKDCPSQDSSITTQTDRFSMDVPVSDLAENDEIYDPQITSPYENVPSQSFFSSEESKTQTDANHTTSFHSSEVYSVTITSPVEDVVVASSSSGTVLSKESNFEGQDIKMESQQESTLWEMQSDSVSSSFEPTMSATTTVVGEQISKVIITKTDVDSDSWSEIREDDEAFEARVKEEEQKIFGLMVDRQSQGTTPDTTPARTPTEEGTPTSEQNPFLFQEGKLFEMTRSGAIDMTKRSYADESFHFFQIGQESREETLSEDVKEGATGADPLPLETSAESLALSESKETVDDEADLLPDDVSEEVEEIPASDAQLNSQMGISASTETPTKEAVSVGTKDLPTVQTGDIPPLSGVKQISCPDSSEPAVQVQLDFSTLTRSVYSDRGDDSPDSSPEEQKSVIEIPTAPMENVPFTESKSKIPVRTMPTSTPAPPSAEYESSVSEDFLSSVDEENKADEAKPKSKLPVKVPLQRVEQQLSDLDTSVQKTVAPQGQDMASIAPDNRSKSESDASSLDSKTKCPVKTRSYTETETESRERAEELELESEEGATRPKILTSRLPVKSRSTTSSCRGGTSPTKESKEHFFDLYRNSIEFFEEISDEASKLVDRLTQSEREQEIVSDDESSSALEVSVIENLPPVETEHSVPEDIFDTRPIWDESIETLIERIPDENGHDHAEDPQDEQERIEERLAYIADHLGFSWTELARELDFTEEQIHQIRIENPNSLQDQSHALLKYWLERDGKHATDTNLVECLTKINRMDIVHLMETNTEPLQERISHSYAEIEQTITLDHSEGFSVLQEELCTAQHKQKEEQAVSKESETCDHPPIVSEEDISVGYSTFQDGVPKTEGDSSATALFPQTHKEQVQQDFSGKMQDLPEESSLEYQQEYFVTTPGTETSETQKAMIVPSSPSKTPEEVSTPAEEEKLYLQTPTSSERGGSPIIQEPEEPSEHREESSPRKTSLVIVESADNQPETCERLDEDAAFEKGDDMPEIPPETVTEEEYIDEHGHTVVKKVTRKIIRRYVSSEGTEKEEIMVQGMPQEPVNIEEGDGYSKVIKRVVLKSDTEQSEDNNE

Target | log2 fold change (erlotinib) | log2 fold change [1] | log2 fold change [2] | log2 fold change [3] | log2 fold change [4] | log2 fold change [5] | log2 fold change [6] | log2 fold change [7] | log2 fold change (ibrutinib) | log2 fold change [8] | log2 fold change (ralimetinib) | log2 fold change [9] | log2 fold change [10] | log2 fold change [11] | log2 fold change [12] | log2 fold change [13] | log2 fold change [14] | log2 fold change (IRAK-1-4 Inhibitor I) | log2 fold change (pinometostat) | log2 fold change [15]
ACTBL2 (UniProt Q562R1) | -0.247 | -0.805 | 0.093 | 0.025 | -0.419 | -0.215 | 0.047 | 0.147 | 0 | -0.156 | 0.351 | 0.132 | 0.372 | 0.195 | 0.406 | – | – | – | – | –
ARHGAP1 (UniProt Q07960) | -0.039 | 0.014 | 0.025 | 0.021 | 0.038 | 0.021 | 0.021 | -0.011 | -0.014 | -0.049 | -0.022 | -0.014 | 0.162 | 0.023 | -0.011 | 0.002 | 0.019 | 0.025 | 0 | -0.014
BAD (UniProt Q92934) | 0.049 | 0.079 | 0.022 | 0.124 | 0.083 | 0.023 | 0.01 | 0.025 | 0.024 | -0.061 | -0.054 | 0.077 | -0.04 | -0.041 | 0.065 | – | – | 0.057 | 0.012 | –
AFDN isoform 1 (UniProt P55196) | -0.008 | 0.072 | 0.002 | -0.003 | -0.136 | -0.018 | -0.082 | -0.005 | -0.015 | -0.102 | -0.12 | -0.048 | -0.001 | 0.002 | – | – | – | -0.046 | -0.072 | –
BRD8 isoform 2 (UniProt Q9H0E9) | 0.157 | 0.016 | 0.029 | 0.082 | 0.035 | 0.055 | -0.152 | -0.044 | 0 | 0.036 | -0.103 | 0.021 | -0.003 | 0.093 | – | -0.027 | 0.021 | 0.028 | 0.01 | -0.071
BSCL2 isoform 4 (UniProt Q96G97) | -0.024 | 0.088 | -0.016 | 0.052 | 0.06 | -0.012 | – | -0.045 | 0.069 | -0.109 | – | 0.003 | -0.219 | – | -0.122 | 0.045 | -0.001 | – | – | 0.023
ASS1 (UniProt P00966) | 0.059 | 0.301 (active) | -0.05 | 0.008 | -0.003 | 0.036 | 0.012 | 0.118 | 0.05 | -0.155 | -0.022 | -0.064 | -0.122 | 0.006 | -0.071 | 0.103 | -0.037 | – | – | -0.021
BID isoform 2 (UniProt P55957) | 0.026 | 0.006 | 0.014 | 0.052 | -0.04 | 0.012 | -0.03 | 0.028 | 0.008 | -0.039 | -0.038 | -0.053 | 0.105 | 0.012 | -0.047 | -0.05 | 0.034 | 0.052 | -0.018 | 0.074
AP4S1 (UniProt Q9Y587) | -0.014 | -0.013 | -0.015 | 0.078 | -0.456 (active) | 0 | – | -0.111 | -0.12 | 0.008 | – | -0.079 | 0 | – | 0.027 | – | – | -0.061 | -0.145 | –
AASDH (UniProt Q4L235) | 0.113 | – | 0.037 | 0.048 | – | 0.158 | 0.003 | – | -0.308 | – | -0.011 | -0.15 | -0.107 | -0.066 | -0.017 | -0.058 | 0.034 | 0.037 | 0.038 | -0.184
ABITRAM (UniProt Q9NX38) | – | 0.084 | 0.029 | – | 0.018 | 0.023 | -0.05 | 0.034 | 0.005 | -0.073 | -0.088 | -0.008 | – | 0.016 | 0.049 | -0.037 | 0.018 | 0.041 | -0.025 | 0.001
ALDH2 isoform 2 (UniProt P05091) | – | -0.197 | -0.106 | – | 0.6 | 0.07 | -0.263 | 0.131 | -0.1 | -0.133 | -0.18 | 0.029 | – | 0.063 | – | 0.208 | 0.032 | – | – | 0.087
BAP18 isoform 3 (UniProt Q8IXM2) | 0.02 | – | – | -0.146 | – | – | – | – | – | – | – | – | 0.074 | – | – | -0.039 | -0.015 | – | – | -0.183
ANK2 (UniProt Q01484) | -0.089 | -0.173 | – | -0.028 | 0.325 | -0.059 | 0.011 | -0.031 | -0.024 | -0.058 | -0.029 | – | -0.178 | 0.08 | 0.071 | -0.126 | -0.131 | -0.069 | 0.062 | 0.423 (active)
AZI2 (UniProt Q9H6S1) | -0.039 | – | – | -0.211 | – | 0.009 | -0.012 | – | 0.046 | – | -0.241 | – | -0.126 | -0.09 | -0.018 | -0.025 | 0.04 | – | – | 0.022
BRD2 isoform 2 (UniProt P25440) | -0.552 | – | – | 0.204 | -0.073 | 0.367 | – | 0.137 | -0.164 | -0.63 | – | – | 0.042 | – | – | -0.08 | -0.002 | 0.091 | 0.038 | -0.117
ACSL6 isoform 1 (UniProt Q9UKU0) | -0.066 | – | 0.02 | 0.025 | – | -0.083 | -0.061 | – | 0.043 | – | -0.001 | 0.222 | -0.21 | 0.027 | -0.109 | -0.03 | 0.04 | – | – | 0.012
AARSD1 (UniProt Q9BTE6) | 0.131 | -0.415 | – | 0.054 | -0.063 | -0.117 | – | 0.197 | 0.135 | 0.107 | – | – | -0.13 | – | -0.045 | – | – | 0.264 | 0.041 | –
ATP6V0A1 (UniProt Q93050) | – | – | – | – | – | 0.187 | – | – | 0.047 | – | – | – | – | – | – | – | – | – | – | –
AUH (UniProt Q13825) | 0.155 | 0.042 | – | -0.035 | -0.122 | 0.112 | 0.039 | 0.065 | 0.031 | 0.036 | -0.003 | – | 0.084 | 0.026 | – | -0.028 | 0.059 | -0.237 | 0.28 | 0.032
APOH (UniProt P02749) | -0.214 | -0.028 | – | 0.051 | -0.026 | 0.069 | -0.1 | -0.092 | 0.155 | 0.211 | -0.131 | – | -0.067 | 0.119 | 0.419 | 0.188 | 0.09 | 0.13 | -0.117 | -0.126
